MazF activator: MazEF (E. coli) toxin RNase activation. P0AE70. FAM/BHQ RNA-DNA oligo cleavage fluorescence, 5 h. activation, % at 20 µM. 350,000 tested, 0.32% active; in the data active = activation above about 50%
Target sequence (P0AE70 whole entry, looked up): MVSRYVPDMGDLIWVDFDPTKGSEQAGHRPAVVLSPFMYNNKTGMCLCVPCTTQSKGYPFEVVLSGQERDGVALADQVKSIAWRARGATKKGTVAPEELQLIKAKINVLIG
BoNT-F LC inh: blocks Botulinum neurotoxin F light chain protease; 360,000 tested, 0.22% active; Multiplex microsphere protease cleavage assay, flow cytometry; inhibition, % at 10 µM; in the data active = inhibition above about 35%, passing the limit was not always enough; inconclusive = no clear call, values can overlap the other calls; note: plate controls were buffer without enzyme for full effect and enzyme alone for no effect
BoNT A protease: blocks Botulinum neurotoxin A light chain protease | AID 588499 | inhibition, % at 10 µM | multiplex microsphere protease substrate cleavage, flow cytometry | 360,000 tested, 0.17% active; note: plate controls were buffer without enzyme for full effect and enzyme alone for no effect
Autofluor counter: flagged as autofluorescent in microsphere protease counterscreen; compound autofluorescence counterscreen, microsphere flow cytometry; active compounds read high; 360,000 tested, 3.1% active; fluorescence intensity (test concentration not listed); in the data active = fluorescence intensity above about 16000; inconclusive = no clear call, values can overlap the other calls
Anthrax LF inh2: inhibitors of Bacillus anthracis lethal factor protease; P15917; inhibition, % at 10 µM; multiplex microsphere protease cleavage assay, LF; 360,000 tested, 0.12% active; note: plate controls were buffer without enzyme for full effect and enzyme alone for no effect
VHR inh abs: DUSP3 (human) phosphatase inhibition; 290,000 tested, 0.52% active; P51452; recombinant VHR phosphatase, pNPP absorbance; inhibition, % at 13.3 µM; in the data active = inhibition above about 50%
Target sequence (P51452 whole entry, looked up): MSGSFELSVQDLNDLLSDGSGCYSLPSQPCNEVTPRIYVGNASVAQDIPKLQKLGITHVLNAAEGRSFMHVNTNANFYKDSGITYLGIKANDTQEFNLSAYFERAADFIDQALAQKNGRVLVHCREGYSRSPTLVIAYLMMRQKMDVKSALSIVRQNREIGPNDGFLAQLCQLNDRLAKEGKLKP
Starred values were filed as active, the others as inactive; ? = inconclusive; · = not tested or not shown. Compounds with a hit are over-represented: about 4% of the library has one in this group of screens. Cut-off read from the data, not from the text of the source, unless noted: active = inhibition above about 30%; inconclusive = no clear call, values can overlap the other calls; inactive = below that.

SMILES | MazF activator | BoNT-F LC inh | BoNT A protease | Autofluor counter | Anthrax LF inh2 | VHR inh abs
C/C(=N\O)c1ccc2c3ccccc3n(C)c2c1 | -3.2 | -8.4 | ? | 21762* | -4.1 | -8.9
Cc1c(N(C)S(=O)(=O)c2ccc(Cl)c(C(=O)NCC3CCCO3)c2)c(=O)n(-c2ccccc2)n1C (centres undefined) | -1.6 | -0.4 | -0.9 | 4037 | 2.6 | ·
CC(C)(C)OC(=O)C[C@@H]1C/C=C\C[C@@H](CC(=O)N(CCO)Cc2ccccc2)C(=O)N2CCC[C@H]2COC1=O | 1.7 | 7.3 | 0.2 | 3407 | -3.7 | ·
Cc1c(Cl)cccc1-c1ccc(/C=N/n2cnnc2)o1 | -4.7 | -11.7 | -0.1 | 2432 | -0.6 | 58.8*
COC(=O)/C=C1\NC(=O)C(C)S1 (centres undefined) | 5.8 | -4.6 | -0.3 | 4258 | -3.2 | -1.4
CCOc1cc(NC(=S)Nc2cccc(OC)c2)c(OCC)cc1NC(=O)c1ccc(C)cc1 | 8.7 | -3.3 | 0.1 | 5883 | 2.1 | 26.9
COc1cccc(NS(=O)(=O)c2c(C)cc(C)cc2C)c1 | 1.5 | -1.7 | -0.8 | 20856* | -0.8 | -8.2
CCOC(=O)C1=C(C)NC(=O)C(C#N)C1c1ccco1 (centres undefined) | 6.7 | -16.9 | ? | 18722* | -0.9 | -2.0
O=C(C(=O)N1CCCCCC1)c1c[nH]c2ccccc12 | -19.5 | ? | -0.6 | 3124 | -15.8 | 7.9
Cc1ccc(NC(=O)C2CC(=O)N/C(=N/N=C/c3ccco3)S2)cc1 (centres undefined) | 4.8 | -6.2 | -0.4 | 1988 | -0.3 | 57.9*
CCc1ccc(N2CC(C(=O)Nc3ccc(OC)c(S(=O)(=O)N4CCOCC4)c3)CC2=O)cc1 (centres undefined) | 1.0 | -0.6 | -0.4 | 3577 | -8.0 | ·
CCOc1ccc(-n2c(C)nnc2SCC(=O)N(CC)CC)cc1 | -2.6 | -0.6 | 1.2 | 19915* | -1.0 | 18.1
Cc1cc(C(=O)COC(=O)C2=NNC(=O)CC2)c(C)n1-c1ccccc1 | -1.2 | 2.5 | 1.3 | 19448* | -9.0 | 21.3
C=CCn1c(SCC(=O)c2cccs2)nc2sc(CC)cc2c1=O | 5.4 | 4.7 | 1.8 | 22827* | 1.3 | 31.6
CCN1/C(=C/c2ccc3cc(C)ccc3[n+]2CC)Sc2ccc3sccc3c21 | -42.1 | -101.0 | 49.2* | 3616 | -71.3 | ·
O=C(N/N=C/C(Br)=C\c1ccccc1)c1n[nH]c2c1CCC2 | 3.7 | -6.7 | -5.1 | 25111* | -3.4 | 20.1
Cc1cccc(Nc2n[nH]c(=S)s2)c1C | -5.8 | 7.4 | 0.5 | 11008 | -4.1 | 22.4
Cc1ccc(C(=O)Nc2nc3ccc(S(C)(=O)=O)cc3s2)s1 | 2.1 | 3.2 | 2.2 | 21772* | -1.3 | 8.4
CCC1=NNc2cccc3c(OC)ccc1c23 | · | · | · | · | · | 54.0*
COC(=O)c1ccccc1NC(=O)c1noc2c1CCCC2 | -3.0 | 0.7 | 2.5 | 19950* | -2.2 | 3.5
CCc1nnc(NC(=O)c2ccc(COc3ccc(C)cc3)o2)s1 | -7.4 | -1.3 | -0.9 | 23447* | 0.8 | -7.7
O=C(COc1ccc(Cl)cc1Cl)NNC(=S)Nc1ccc(F)cc1 | -0.5 | 0.4 | 0.1 | 16581* | -1.9 | 11.6
COCCNC(=O)COc1ccc(Br)cc1Cl | -0.4 | 2.9 | 0.1 | 2459 | -1.6 | -4.6
COc1ccc2c(c1OC)C(=O)N(c1ccccn1)C2 | 1.6 | -8.8 | -0.4 | 3039 | 1.1 | 10.4
CCOc1ccccc1C(=O)N(C)Cc1cc2cc(OC)ccc2[nH]c1=O | 1.2 | 1.5 | 0.5 | 3438 | -1.5 | 6.6
SMILES | MazF activator | BoNT-F LC inh | BoNT A protease | Autofluor counter | Anthrax LF inh2 | VHR inh abs
CCc1cc(=O)oc2cc(C)c(CN3CCCC3)c(O)c12 | 9.2 | -9.2 | -1.8 | 17050* | -3.5 | -7.7
CCOC(=O)C1=CC(=O)CC(C)(C)O1 | 16.4 | 1.7 | -0.1 | 3848 | 1.0 | ·
Cc1cccc(NC(=O)/C=C/c2cccs2)n1 | -2.2 | -3.2 | -1.6 | 21452* | -0.8 | 18.6
CCCC(=O)NC(C)C(c1cccs1)N1CCN(C)CC1 (centres undefined) | -8.5 | 3.0 | 0.5 | 10835 | -5.7 | 3.6
COc1ccc(N=C2SC(CC(=O)Nc3ccc(OC)cc3OC)C(=O)N2C)cc1 (centres undefined) | -1.6 | 4.7 | 3.2 | 20859* | -2.5 | 27.4
CCOc1ccc(N2CC(C(=O)Nc3ccc(S(=O)(=O)N4CCCCC4)cc3)CC2=O)cc1 (centres undefined) | 3.7 | · | · | · | · | ·
O=c1nc(N(c2ccccc2)c2ccccc2)[nH]c(=O)[nH]1 | 7.1 | -3.2 | ? | 20223* | -0.8 | 14.6
COCCN(C(=O)c1ccc(NC2CC2)c([N+](=O)[O-])c1)c1c(N)n(CC(C)C)c(=O)[nH]c1=O | 3.3 | -7.2 | -0.3 | 9036 | -6.2 | ·
COc1ccc(NC(=S)N2CCN(S(C)(=O)=O)CC2)cc1OC | 2.8 | 1.8 | -0.7 | 4395 | -1.5 | 1.1
O=C(Nc1cccnc1)C1(c2ccc(Cl)cc2)CCCC1 | -0.5 | 16.4 | ? | 16176* | -10.9 | 3.7
COc1ccccc1N1CCN(C(=O)C2C3C=CC4(CN(Cc5ccccc5Cl)C(=O)C24)O3)CC1 (centres undefined) | 7.7 | -0.8 | 0.2 | 20591* | -0.2 | -0.7
c1coc(-c2nc3nc4ccccc4nc3n2CC2CCCO2)c1 (centres undefined) | -11.5 | 1.3 | 3.4 | 22833* | 4.0 | -2.5
Cc1ccc(OCc2ccc(C(=O)Nc3nccs3)o2)cc1 | 6.0 | · | · | · | · | 17.7
Cc1ccc2cc(CN(Cc3ccco3)C(=O)NC3CCCCC3)c(=O)[nH]c2c1C | -1.1 | -1.4 | -0.7 | 10533 | -3.8 | -4.4
COc1ccc(C(CNC(=O)c2cccc(S(=O)(=O)N3CCCC3)c2)N2CCCC2)cc1 (centres undefined) | 0.7 | 14.4 | -22.9 | 26904* | -3.6 | ·
NC(=O)c1ccccc1N | 1.7 | 4.4 | 0.1 | 3998 | 3.5 | ·
CCN(CC)c1ccc(/C=N/N2CCOCC2)c(O)c1 | -6.6 | -5.7 | -1.3 | 10349 | 0.6 | -1.2
COC(=O)C[C@H]1c2cc(F)ccc2S(=O)(=O)N1Cc1ccccc1OC | 1.4 | -5.2 | -0.4 | 4015 | 1.7 | ·
Cc1cccc(C(C(N)=O)c2ncc(C(F)(F)F)cc2Cl)c1 (centres undefined) | 9.9 | -3.4 | 0.0 | 2232 | -1.7 | 1.1
Cc1ccc(S(=O)(=O)c2c(N)n(NC(=O)C3CC3)c3nc4ccccc4nc23)cc1 | 4.7 | 0.7 | -0.5 | 16643* | -3.5 | 9.5
O=C(CNC(=O)c1ccco1)OCc1c(F)cccc1Cl | 3.0 | 4.1 | ? | 20975* | -1.5 | 33.8
CCCn1nc2ccccc2c1P(=N)(N1CCOCC1)N1CCOCC1 | -4.9 | 0.6 | ? | 20501* | 2.3 | 8.4
O=C(Nc1cccn(Cc2c(Cl)cccc2Cl)c1=O)C1CC1 | 0.5 | 2.7 | 1.7 | 4172 | 0.2 | 9.4

Screens from PubChem BioAssay.
